From PubChem BioAssay
Records with an inconclusive call do not appear. Calls of active or inactive are those of the source.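 Rule for the calls, unless noted: active = Her2 level under about 52% in both replicate screens, with viability over 70% of control (limit read from the data); inconclusive = Her2 under the limit in one screen only, or viability under 70%; inactive = Her2 level above the set limit.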

How the values were obtained:
[1] = reducers of endogenous Her2 protein level, primary screen, SKBR3 breast tumor cells, AlphaScreen, ATP viability (AID 461); conditions: 18-24 h, measured here: SKBR3 viability, ATP luminescence, at 10 µM;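 for Her2 level: lower value means less Her2 protein in the cells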;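 for viability: percent of carrier control wells set as 100% viability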
[2] = biological target: Receptor tyrosine-protein kinase erbB-2 (Homo sapiens) (UniProt P04626); test: as above; conditions: 18-24 h, at 10 µM, stronger effect = lower value
[3] = SK-BR-3 cell growth inhibitors, pilot screen, 24 h, human (AID 572;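 active = viability at or below 10% of carrier control in both of two separate runs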;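 note: compound exposure lasted between 18 and 24 h rather than exactly 24 h; 100% = carrier-treated control wells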); conditions: SK-BR-3 viability, CellTiter-Glo luminescence, at 10 µM, stronger effect = lower value
[4] = HUVEC growth inhibition – cell-based, human, primary screen (AID 575;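 active = viability at or below 30% in both replicate assays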;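 note: 100% = median of untreated cell wells with 0.1% DMSO on each plate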); conditions: HUVEC proliferation, CellTiter-Glo luminescence, 72 h; at 10 µM; stronger effect = lower value
[5] = growth inhibitors of H69AR lung tumor, primary screen, human, duplicate replicates (AID 580;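 active = viability at or under a set limit in both replicates, limit being median viability minus 3 SD, cut at about 48% in these data, passing the limit was not always enough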;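 note: 100% = mean luminescence of untreated wells and 0% = no signal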); conditions: H69AR lung tumor cells viability, ATP luminescence, 72 h; at 10 µM; stronger effect = lower value
[6] = reversal of MRP1-mediated doxorubicin resistance, pilot screen, H69AR cells, doxorubicin co-treatment (AID 601;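 active = viability loss from added drug above about 55%, and viability with drug at most 40%, in both replicates, limit read from the data, passing the limit was not always enough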); conditions: CellTiter-Glo, 72 h, at 10 µM; for differential viability (reversal): stronger effect = higher value
[7] = 384-well plate pilot, post-Golgi transport modulator project, inhibition of yeast transport mutant growth (AID 636; in the data active = inhibition above about 31%); conditions: absorbance 615 nm, about 18 h, stronger effect = higher value
[8] = growth suppression of yeast trafficking mutant, preliminary HTS, modulators of trafficking downstream of Golgi apparatus project, 1536-format plate, OD 615 nm (AID 637; in the data active = inhibition above about 30%); conditions: yeast transport mutant growth, absorbance 615 nm, 18 h; stronger effect = higher value
[9] = OD615 S. cerevisiae growth inhibition, permissive medium, pilot counter-assay, permissive growth control for S. cerevisiae lifespan shortening project (AID 705;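 active = growth inhibition above 25% in both replicates, a cutoff set 3 SD above the mean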); conditions: OD615, 24 h, at 10 µM, stronger effect = higher value
[10] = Restrictive medium S. cerevisiae growth inhibition, OD615, pilot screen of yeast lifespan reduction project, restrictive growth control (AID 706;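 active = growth inhibition above a set limit, 3 SD over mean compound inhibition, in both replicates, cut at about 43% in these data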;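 note: modified DeaD lifespan yeast strain shifted to restrictive glucose medium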); conditions: OD615, 48 h, at 10 µM, stronger effect = higher value
[11] = viability gain of MRP-1-high H69AR cells under doxorubicin, pilot screen, MRP-1 activator project, CellTiter-Glo, duplicate (AID 807;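 active = viability increase at or above a cutoff of the median across tested compounds plus 3 SD, cut at about 8.5% in these data, passing the limit was not always enough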;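 note: compound pretreatment 18-22 h then 72 h combined with doxorubicin; 0% = doxorubicin alone and 100% = vehicle without doxorubicin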); conditions: H69AR viability with doxorubicin, CellTiter-Glo luminescence; at 10 µM; stronger effect = higher value
[12] = growth suppression of beta-catenin knockout HCT116, pilot screen, human colon tumor cells (AID 823;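 active = cell viability at or below a set limit in both duplicate runs, the limit being the all-compound median minus 4 SD, cut at about 23% in these data, passing the limit was not always enough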;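 note: 0% = wells killed by 20 µM Hyamine and 100% = untreated DMSO cell wells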); conditions: CellTiter-Glo, 60 h, at 10 µM, stronger effect = lower value
[13] = growth suppression of PTEN-deleted HCT116, pilot screen, cell-based, HCT116 clonal line, CellTiter-Glo (AID 824;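 active = viability at or below 27.92% in each of two runs, the all-compound median minus 4 SD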;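 note: 0% = 20 µM Hyamine control and 100% = vehicle cell control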); conditions: 60 h, at 10 µM, stronger effect = lower value
[14] = inhibitors of the yeast RAM network, pilot screen, dse1pr::URA3 reporter, 5-FOA selection (AID 869;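 active = inhibition over a set limit, the all-compound mean plus 3 SD, in both replicate runs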;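 note: 0% = DMSO wells with no growth and 100% = 10 µM 1-NA-PP1 with full growth; RAM network block rescues cells from 5-FOA so hits raise OD615 growth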); conditions: S. cerevisiae dse1pr::URA3 5-FOA growth, OD615, 2 d; at 10 µM; stronger effect = higher value; strain carries analog-sensitive mutant Cbk1 kinase
[15] = RAM signaling pathway blockade in yeast – S. cerevisiae, Pdr1DBD-CYC8 efflux-inhibited sensitized strain, primary screen (AID 1298;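 active = RAM network inhibition above 8.4% in each of two replicates, 3 SD over the compound average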;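 note: 0% = DMSO untreated cells without growth and 100% = 10 µM 1-NA-PP1 full growth; higher means more yeast growth rescued from 5-FOA killing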); conditions: S. cerevisiae cbk1-as DSE1-URA3 strain, 5-FOA growth OD615, 2 d; at 50 µM; stronger effect = higher value
[16] = H69AR cells + 2 uM doxorubicin, measured here: viability with 2 uM doxorubicin, stronger effect = lower value
[17] = H69AR cells, compound alone cytotoxicity

Chain of Receptor tyrosine-protein kinase erbB-2 (Homo sapiens) (P04626 whole entry, looked up): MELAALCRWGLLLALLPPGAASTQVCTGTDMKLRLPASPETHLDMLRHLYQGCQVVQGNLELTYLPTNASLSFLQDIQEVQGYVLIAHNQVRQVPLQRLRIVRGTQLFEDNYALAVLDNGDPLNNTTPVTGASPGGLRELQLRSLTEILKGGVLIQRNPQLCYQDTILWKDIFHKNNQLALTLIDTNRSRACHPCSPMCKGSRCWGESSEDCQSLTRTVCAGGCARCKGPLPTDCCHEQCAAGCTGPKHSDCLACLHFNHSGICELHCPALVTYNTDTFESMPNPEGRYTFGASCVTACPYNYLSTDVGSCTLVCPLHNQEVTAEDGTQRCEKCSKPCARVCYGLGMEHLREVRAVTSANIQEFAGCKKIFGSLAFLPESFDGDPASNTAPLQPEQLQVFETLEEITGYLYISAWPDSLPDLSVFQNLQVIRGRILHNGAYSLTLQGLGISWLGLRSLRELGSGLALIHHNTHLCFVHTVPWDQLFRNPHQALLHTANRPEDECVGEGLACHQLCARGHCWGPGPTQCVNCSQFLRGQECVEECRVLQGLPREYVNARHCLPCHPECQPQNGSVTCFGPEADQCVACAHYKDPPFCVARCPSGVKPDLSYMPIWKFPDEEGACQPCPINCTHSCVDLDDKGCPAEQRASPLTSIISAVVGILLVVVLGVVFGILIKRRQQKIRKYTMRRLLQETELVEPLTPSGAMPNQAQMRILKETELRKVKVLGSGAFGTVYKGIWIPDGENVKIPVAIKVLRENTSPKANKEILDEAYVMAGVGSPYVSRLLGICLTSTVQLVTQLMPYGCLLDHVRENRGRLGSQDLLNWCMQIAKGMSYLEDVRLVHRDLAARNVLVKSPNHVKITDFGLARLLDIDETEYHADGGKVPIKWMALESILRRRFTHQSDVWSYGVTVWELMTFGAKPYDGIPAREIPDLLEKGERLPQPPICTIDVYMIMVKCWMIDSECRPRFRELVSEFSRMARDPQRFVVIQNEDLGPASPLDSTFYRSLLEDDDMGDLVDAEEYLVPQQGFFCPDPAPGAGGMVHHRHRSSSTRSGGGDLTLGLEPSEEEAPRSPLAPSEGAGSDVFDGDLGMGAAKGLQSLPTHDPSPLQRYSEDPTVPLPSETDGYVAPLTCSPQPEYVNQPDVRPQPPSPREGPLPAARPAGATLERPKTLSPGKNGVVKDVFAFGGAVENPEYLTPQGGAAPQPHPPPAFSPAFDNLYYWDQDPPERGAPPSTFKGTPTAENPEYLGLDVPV

| SMILES | viability [1] [%] | Her2 level [2] | viability [3] | viability [4] | viability [5] | differential viability (reversal) ([6]; H69AR cells + 2 uM doxorubicin) | viability [6, 16] [%] | viability [6, 17] [%] | inhibition [7] | inhibition [8] | growth inhibition [9] | growth inhibition [10] | viability increase [11] | viability [12] | viability [13] | inhibition [14] | RAM network inhibition [15] |
| --- | --- | --- | --- | --- | --- | --- | --- | --- | --- | --- | --- | --- | --- | --- | --- | --- | --- |
| CCn1c(=O)cc(OCC(=O)Nc2nc(C)cs2)c2ccccc21 | 83.5 | 84.5% (inactive) | 83.5% (inactive) | 61.6% (inactive) | 94.8% (inactive) | 2.11% (inactive) | 92.7 | 94.8 | -3.73% (inactive) | -1.67% (inactive) | -10.5% (inactive) | -9.12% (inactive) | -2.41% (inactive) | 93.2% (inactive) | 86.9% (inactive) | 1.33% (inactive) | 2.84% (inactive) |
| COc1ccc(OC)c(C(=O)c2ccc(C(=O)O)cc2)c1 | 120 | 107% (inactive) | 120% (inactive) | 87.2% (inactive) | 103% (inactive) | 6.11% (inactive) | 96.5 | 103 | -3.73% (inactive) | 1.94% (inactive) | -10.1% (inactive) | -16.1% (inactive) | 0.88% (inactive) | 105% (inactive) | 103% (inactive) | 1.67% (inactive) | 0.12% (inactive) |
| CC(=O)C1=C(C)Nc2ncnn2C1c1cccc(OCc2ccccc2)c1 (stereo not given) | 102 | 104% (inactive) | 102% (inactive) | 115% (inactive) | 88.6% (inactive) | -5.64% (inactive) | 94.2 | 88.6 | -4% (inactive) | 1.5% (inactive) | -3.25% (inactive) | -0.16% (inactive) | -0.76% (inactive) | 92.4% (inactive) | 93.5% (inactive) | 1.94% (inactive) | 4.69% (inactive) |
| CC(=O)NCCc1nc2ccccc2[nH]1 | 94 | 104% (inactive) | 94% (inactive) | 91.9% (inactive) | 93.7% (inactive) | -1% (inactive) | 94.7 | 93.7 | -5.2% (inactive) | -2.33% (inactive) | -3.03% (inactive) | 6.51% (inactive) | -0.62% (inactive) | 107% (inactive) | 97% (inactive) | -0.365% (inactive) | 2.3% (inactive) |
| COc1ccc(NC(=O)C2CCCN2S(=O)(=O)c2cccc3cccnc23)c(OC)c1 (stereo not given) | 96 | 106% (inactive) | 96% (inactive) | 90.5% (inactive) | 95% (inactive) | -0.87% (inactive) | 95.9 | 95 | 91.4% (active) | 84.7% (active) | 98.5% (active) | 95.7% (active) | -2.76% (inactive) | 91.6% (inactive) | 84.3% (inactive) | 0.91% (inactive) | -1.73% (inactive) |
| CC(=O)N1CCc2c(sc(NC(=O)c3ccc(S(=O)(=O)N(C)C)cc3)c2C#N)C1 | 83.5 | 105% (inactive) | 83.5% (inactive) | 73.3% (inactive) | 87.5% (inactive) | 5.97% (inactive) | 81.5 | 87.5 | -2.27% (inactive) | -5.41% (inactive) | -4.59% (inactive) | 4.39% (inactive) | -3.73% (inactive) | 104% (inactive) | 94.3% (inactive) | 0.115% (inactive) | 1.67% (inactive) |
| O=C(CC1Oc2ccccc2NC1=O)NCCCN1CCOCC1 (stereo not given) | 106 | 100% (inactive) | 106% (inactive) | 85.5% (inactive) | 93.5% (inactive) | -3.48% (inactive) | 96.9 | 93.5 | -5.07% (inactive) | 2.67% (inactive) | 2.08% (inactive) | -1.36% (inactive) | -2.31% (inactive) | 108% (inactive) | 96.8% (inactive) | 1.94% (inactive) | 0.57% (inactive) |
| Cc1cc(C)n2c(SCCN3C(=O)c4ccccc4C3=O)nnc2n1 | 90.5 | 95% (inactive) | 90.5% (inactive) | 111% (inactive) | 105% (inactive) | 11.1% (inactive) | 94 | 105 | -0.51% (inactive) | 7.17% (inactive) | -7.84% (inactive) | -8.13% (inactive) | -0.7% (inactive) | 102% (inactive) | 98.6% (inactive) | 2.08% (inactive) | 1.64% (inactive) |
| COc1ccc(N2CCN(CCNC(=O)CCS(=O)(=O)c3cccc4nsnc34)CC2)cc1 | 90 | 97% (inactive) | 90% (inactive) | 99.9% (inactive) | 103% (inactive) | 11.1% (inactive) | 91.6 | 103 | -6.58% (inactive) | -0.16% (inactive) | 0.45% (inactive) | 4.11% (inactive) | -1.51% (inactive) | 98.5% (inactive) | 95.2% (inactive) | 0.835% (inactive) | 5.62% (inactive) |
| Cc1c(NC(=O)c2ccc(Br)o2)c(=O)n(-c2ccccc2)n1C | 91 | 96% (inactive) | 91% (inactive) | 89.2% (inactive) | 91.2% (inactive) | 5.07% (inactive) | 86.1 | 91.2 | -5.06% (inactive) | -1.67% (inactive) | -11.6% (inactive) | -4.15% (inactive) | 0.9% (inactive) | 97.7% (inactive) | 103% (inactive) | 1.59% (inactive) | 2.23% (inactive) |
| CCC(C)NC(=O)c1cc(CC(C)C)on1 (stereo not given) | 84 | 111% (inactive) | 84% (inactive) | 95.5% (inactive) | 83.6% (inactive) | -11.1% (inactive) | 94.7 | 83.6 | -0.26% (inactive) | 18.3% (inactive) | -2.93% (inactive) | -0.685% (inactive) | 1.13% (inactive) | 102% (inactive) | 103% (inactive) | -0.07% (inactive) | 2.69% (inactive) |
| O=C(Nc1nnc(-c2ccc(Cl)cc2)o1)C1CCCCC1 | 87.5 | 99% (inactive) | 87.5% (inactive) | 67% (inactive) | 69.2% (inactive) | -17.3% (inactive) | 86.5 | 69.2 | -7.2% (inactive) | -2.33% (inactive) | 4.85% (inactive) | 8.62% (inactive) | -1.38% (inactive) | 54.2% (inactive) | 58.2% (inactive) | 1.51% (inactive) | 1.36% (inactive) |
| Cc1nnc(SCC(=O)Nc2ccc3c4c(cccc24)CC3)n1C | 102 | 79% (inactive) | 102% (inactive) | 93.2% (inactive) | 86.9% (inactive) | 0.115% (inactive) | 86.8 | 86.9 | -6.08% (inactive) | -3.83% (inactive) | -0.36% (inactive) | -5.08% (inactive) | -4.3% (inactive) | 92.9% (inactive) | 89.8% (inactive) | 3.25% (inactive) | 3.77% (inactive) |
| O=C(c1ccc(CNc2c(N3CCCC3)c(=O)c2=O)cc1)N1CCc2ccccc2C1 | 90.5 | 100% (inactive) | 90.5% (inactive) | 104% (inactive) | 95.3% (inactive) | 2.69% (inactive) | 92.6 | 95.3 | 3.59% (inactive) | 6.67% (inactive) | -4% (inactive) | -0.375% (inactive) | -0.78% (inactive) | 92.6% (inactive) | 91% (inactive) | 0.36% (inactive) | 0.72% (inactive) |
| COc1ccccc1CC(=O)Nc1ccc(OC)c(OC)c1 | 102 | 98.5% (inactive) | 102% (inactive) | 101% (inactive) | 89.6% (inactive) | 6% (inactive) | 83.6 | 89.6 | -6.76% (inactive) | 5.74% (inactive) | -8.11% (inactive) | -4.82% (inactive) | -0.4% (inactive) | 101% (inactive) | 104% (inactive) | 1.22% (inactive) | 2.2% (inactive) |
| CCN(CC)CCn1c(=N)n(CCO)c2ccccc21 | 94.5 | 94% (inactive) | 94.5% (inactive) | 107% (inactive) | 101% (inactive) | 8.55% (inactive) | 92.9 | 101 | -5.32% (inactive) | 2.33% (inactive) | 0.615% (inactive) | 1.18% (inactive) | -0.4% (inactive) | 101% (inactive) | 97.5% (inactive) | 0.605% (inactive) | 4.92% (inactive) |
| Cc1cc(C(N)=O)c2cc(Br)ccc2n1 | 95.5 | 95.5% (inactive) | 95.5% (inactive) | 109% (inactive) | 91.2% (inactive) | 8% (inactive) | 83.2 | 91.2 | -1.35% (inactive) | 0.49% (inactive) | -1.99% (inactive) | -7.49% (inactive) | -2.23% (inactive) | 98.3% (inactive) | 96.5% (inactive) | 0.94% (inactive) | 0.89% (inactive) |
| CC(=O)c1c(OC(=O)c2ccco2)c2ccccc2n1C | 91 | 102% (inactive) | 91% (inactive) | 74.6% (inactive) | 75.3% (inactive) | -8.43% (inactive) | 83.8 | 75.3 | -0.64% (inactive) | -8.83% (inactive) | -14.2% (inactive) | -7.23% (inactive) | -4.82% (inactive) | 75.1% (inactive) | 91.3% (inactive) | 0.15% (inactive) | 1.13% (inactive) |
| COc1ccccc1CNC(=O)CCn1c(=O)[nH]c2ccsc2c1=O | 97.5 | 102% (inactive) | 97.5% (inactive) | 114% (inactive) | 93.9% (inactive) | 4.96% (inactive) | 88.9 | 93.9 | -7.97% (inactive) | 2.17% (inactive) | -21% (inactive) | -14.4% (inactive) | -0.23% (inactive) | 101% (inactive) | 99.4% (inactive) | 1.01% (inactive) | 4.41% (inactive) |
| CC(C(=O)N1CC2(C)CC1CC(C)(C)C2)N1C(=O)c2ccccc2C1=O (stereo not given) | 84 | 101% (inactive) | 84% (inactive) | 101% (inactive) | 98.1% (inactive) | 16.8% (inactive) | 81.3 | 98.1 | -7.07% (inactive) | 0.32% (inactive) | -13.3% (inactive) | -0.265% (inactive) | -3.98% (inactive) | 82.1% (inactive) | 83.5% (inactive) | 0.545% (inactive) | 4.35% (inactive) |
